Autofluor counter = compound fluorescence in toxin protease inhibitor counterscreen. compound autofluorescence counterscreen, microsphere flow cytometry; stronger effect = higher value. fluorescence intensity (no concentration beside the values). 360,000 tested, 3.1% active; in the data active = fluorescence intensity above about 16000; inconclusive = no clear call, values can overlap the other calls
BoNT-A LC inh2 = BoNT A light chain protease inhibition. 360,000 tested, 0.17% active. multiplex microsphere protease substrate cleavage, flow cytometry. inhibition, % at 10 µM; note: plate controls were buffer without enzyme for full effect and enzyme alone for no effect
BH1578 lux ind = inducers of Vibrio cholerae quorum light production without autoinducers; V. cholerae BH1578 lux reporter, luminescence, 6 h; activation, % at 18.7 µM; 350,000 tested, 0.16% active; AID 588436; in the data active = activation mostly above about 9.7%, no sharp cut-off; inconclusive = no clear call, values can overlap the other calls; inactive = mostly below about 3.7%
Anthrax LF inh2 = blocks Bacillus anthracis lethal factor protease; AID 588501; multiplex microsphere protease cleavage assay, LF; inhibition, % at 10 µM; 360,000 tested, 0.12% active; note: plate controls were buffer without enzyme for full effect and enzyme alone for no effect
Target sequence (P15917 whole entry, looked up): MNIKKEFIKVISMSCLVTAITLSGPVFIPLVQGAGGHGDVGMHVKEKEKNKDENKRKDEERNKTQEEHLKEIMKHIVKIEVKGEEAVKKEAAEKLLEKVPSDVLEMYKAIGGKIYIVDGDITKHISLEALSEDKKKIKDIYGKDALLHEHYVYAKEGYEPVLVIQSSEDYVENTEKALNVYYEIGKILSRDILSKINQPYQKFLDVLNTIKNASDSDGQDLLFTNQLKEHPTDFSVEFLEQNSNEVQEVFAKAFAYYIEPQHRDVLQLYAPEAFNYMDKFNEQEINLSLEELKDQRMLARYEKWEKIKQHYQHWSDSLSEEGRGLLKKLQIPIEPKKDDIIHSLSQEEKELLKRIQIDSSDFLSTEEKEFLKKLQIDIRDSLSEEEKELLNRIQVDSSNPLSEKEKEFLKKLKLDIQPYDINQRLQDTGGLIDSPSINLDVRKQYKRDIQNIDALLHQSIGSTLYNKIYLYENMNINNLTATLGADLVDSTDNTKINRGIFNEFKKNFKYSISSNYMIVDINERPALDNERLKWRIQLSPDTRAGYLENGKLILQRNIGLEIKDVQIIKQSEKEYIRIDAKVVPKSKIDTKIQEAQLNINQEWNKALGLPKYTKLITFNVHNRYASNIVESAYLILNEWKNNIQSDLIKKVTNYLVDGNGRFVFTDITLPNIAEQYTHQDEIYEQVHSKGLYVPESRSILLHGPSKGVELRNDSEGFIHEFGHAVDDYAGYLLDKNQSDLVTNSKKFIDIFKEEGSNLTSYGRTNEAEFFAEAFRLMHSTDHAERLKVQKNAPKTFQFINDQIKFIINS
MazEF act = activators of E. coli MazEF toxin-antitoxin RNase. 350,000 tested, 0.32% active. P0AE70. FAM/BHQ RNA-DNA oligo cleavage fluorescence, 5 h. activation, % at 20 µM; in the data active = activation above about 50%
BoNT F protease = BoNT F light chain protease inhibition. Multiplex microsphere protease cleavage assay, flow cytometry. inhibition, % at 10 µM. 360,000 tested, 0.22% active. AID 588497; in the data active = inhibition above about 35%, passing the limit was not always enough; inconclusive = no clear call, values can overlap the other calls; note: plate controls were buffer without enzyme for full effect and enzyme alone for no effect
The depositor's hits bear a star; i = inactive; ? = inconclusive; / = no result shown; + = active, no number. In the library only some 3.9% were active in any assay of this set; here they are far more common. Cut-off read from the data, not from the text of the source, unless noted: active = inhibition above about 30%; inconclusive = no clear call, values can overlap the other calls; inactive = below that.

SMILES | Autofluor counter | BoNT-A LC inh2 | BH1578 lux ind | Anthrax LF inh2 | MazEF act | BoNT F protease
CCOC(=O)c1sc(NC(=O)CSc2nc(C)cc(C)c2C#N)c(C#N)c1C | 3979 | 0.3 | -1.4 | -4.0 | 17.8 | 15.9
Cc1ncc([N+](=O)[O-])n1CC(=O)Nc1ccc(F)cc1 | 3894 | 2.3 | 0.6 | -9.1 | 7.4 | ?
Cc1cccc(NC(=S)N(C)C2(c3ccccc3Cl)CCCCC2=O)c1 (centres undefined) | 22871* | 1.9 | -0.2 | -0.9 | 1.5 | -0.5
O=C(Nc1ccccc1)N1CCC(C(=O)N(Cc2ccco2)Cc2cccs2)CC1 | 20994* | ? | -1.3 | -2.8 | -1.6 | 4.1
C[C@@H]1CCCCO[C@H](CN(C)S(=O)(=O)c2cn(C)cn2)[C@@H](C)CN([C@H](C)CO)C(=O)c2cc(NC(=O)c3ccncc3)ccc2O1 | 3690 | -0.3 | -1.0 | 1.2 | 0.6 | -1.7
CC(C)(C)c1cc(NS(=O)(=O)c2ccc3c(c2)OCCO3)on1 | 13966 | 7.1 | -2.9 | 3.2 | -6.9 | 9.6
Cc1ccc(NC(=O)N2CCCC2C(=O)NCc2ccc3c(c2)OCO3)cc1 (centres undefined) | 5453 | 2.2 | -0.2 | -0.8 | 4.1 | 3.1
COc1ccc(NC(=O)c2ccc(S(=O)(=O)N(C)C)cc2)cc1 | 3406 | 0.1 | i | -4.5 | -3.5 | 2.1
CCC1=NN2C(=N)/C(=C\c3ccc(OCCOc4ccc(NC(C)=O)cc4)cc3)C(=O)N=C2S1 | 3515 | 3.1 | i | 51.4* | 1.9 | 16.3
O=c1oc(-c2ccccc2)nc2c1cnn2-c1ccccc1 | 11738 | 0.4 | -2.8 | 0.0 | 4.5 | 1.4
CCOC(=O)c1cnn(CCOC(=O)C2CC2)c1NC(=O)C1CC1 | 20293* | 1.1 | -0.5 | -2.3 | -3.3 | -2.3
CC1=C(C#N)C(NC(=O)c2ccc(Cl)cc2)(C(F)(F)F)C(=O)N1 (centres undefined) | 2092 | -1.0 | 0.0 | -0.3 | 4.3 | -4.3
CCCCn1nnc(NC(=O)CCC)n1 | 19212* | 2.5 | -0.2 | -3.7 | -4.1 | 1.4
COc1cccc(-c2cc(C(=O)NCCc3ccccc3)no2)c1 | 21462* | 7.3 | -1.0 | -0.1 | -4.6 | 8.2
CCOc1ccc(S(=O)(=O)NCc2cccnc2)cc1C | 4322 | -1.2 | -0.2 | 0.9 | -4.3 | -9.3
CCOC(=O)[C@H]1[C@H]2COc3ccc(Br)cc3[C@@H]2N2C(=O)c3c(C)cc(C)cc3NC(=O)[C@@]12C | 3496 | 0.2 | -0.5 | -4.5 | -3.5 | 4.5
CCCCN(CCCC)S(=O)(=O)c1ccc2oc(C(=O)N3CCOCC3)c(C)c2c1 | 24116* | -1.8 | -1.0 | -0.6 | 3.6 | -2.9
CNC(=O)CS(=O)(=O)CC(=O)Nc1cc(OC(C)C)c(Cl)cc1Cl | 4501 | 0.0 | 1.0 | 7.7 | -9.5 | -0.5
Cc1ccc(C2CC(c3cccs3)n3nc(N)nc3N2)cc1 (centres undefined) | 16364* | 0.9 | i | 2.2 | -0.8 | -1.5
Cc1ccc(CNc2ccc3c(c2)OCO3)cc1 | 15077 | 16.7 | i | -17.2 | 59.3* | -24.3
O=C(NCCCCc1ccccc1)C1CCCC1 | 3013 | 1.7 | -0.6 | -11.0 | -0.8 | -12.5
COC(=O)COc1ccc(S(=O)(=O)NCc2cccnc2)cc1C | 17503* | 6.4 | 0.1 | 0.7 | 12.1 | 10.0
CN(C)CC#CCC(O)(c1ccccc1)C1CCCC1 (centres undefined) | 23845* | -1.1 | -2.2 | -0.3 | 0.7 | -3.1
C/[N+]([O-])=C\c1cccc(OCCN2CCN(c3ncc(C(F)(F)F)cc3Cl)CC2)c1 | 3358 | 0.5 | -15.4 | 17.4 | 8.0 | -17.9
CC(=O)Nc1ccc(NC(=O)CC2Nc3cccc4cccc(c34)NC2=O)cc1 (centres undefined) | / | / | i | / | -10.2 | /
SMILES | Autofluor counter | BoNT-A LC inh2 | BH1578 lux ind | Anthrax LF inh2 | MazEF act | BoNT F protease
CCOC(=O)CC(=O)CSc1nc(N)c(C#N)c(-c2ccc(Cl)cc2)c1C#N | 16851* | -2.2 | i | -3.9 | 2.9 | -3.8
CCc1sc(NS(C)(=O)=O)nc1-c1ccccc1 | 23262* | -1.2 | -1.2 | -3.7 | 9.1 | -3.0
CCCCNC(=O)N(O)C1N(/N=C/c2ccccc2OC)C(=S)SC1(C)C (centres undefined) | 3477 | -0.7 | 0.0 | -7.4 | 3.7 | 61.7*
CC(OC(=O)C1CC=CCC1C(N)=O)C(Cl)=C(Cl)Cl (centres undefined) | 22015* | 2.1 | -2.0 | 0.0 | 1.6 | 2.5
O=C(CNC(=O)c1ccc(Br)o1)NCC(=O)OCc1ccccc1 | 3804 | 3.2 | -0.7 | -0.5 | 3.7 | 17.0
CN(C)CCCNc1oc(-c2ccccc2)nc1C#N | 2795 | -0.2 | -5.9 | -3.9 | -1.0 | -8.0
Cc1ccc(N(CC(=O)NC2CCCC2)C(=O)CNC(=O)c2cccs2)cc1F | 4179 | 0.5 | -0.2 | 0.0 | 2.0 | 1.7
O=C(C1CCN(S(=O)(=O)c2cccs2)CC1)N1CCN(c2ccccc2)CC1 | 16746* | -0.7 | i | -2.8 | -5.4 | -1.6
O=c1c2c3c(sc2n(CCN2CCCCC2)c(=O)n1Cc1ccco1)CCCCC3 | 27290* | ? | i | -3.7 | -10.5 | -11.3
CCCOc1ccc(NC(=O)C2CC(=O)N3CCCN=C3S2)cc1 (centres undefined) | 23005* | 1.6 | -0.7 | -0.3 | 2.9 | 0.2
O=C(NCc1ccco1)c1cc(-c2cccs2)nc2ccccc12 | 2339 | -0.6 | -3.6 | 0.3 | + | -2.0
COc1ccc(CNC(=O)/C=C/c2cc([N+](=O)[O-])ccc2OC(F)F)cc1OC | 18771* | ? | i | -13.2 | 18.6 | 15.0
Cc1ccc(S(=O)(=O)N2CCN(C(=O)CSc3ncn[nH]3)CC2)cc1 | / | / | -1.6 | / | -0.4 | /
Cc1ccccc1NC(=S)N1CCC(NC(=O)c2ccco2)CC1 | 3302 | -0.9 | 0.8 | -4.3 | 15.4 | 4.6
CC(C)N(Cc1ccccc1)C(=O)CN1C(=O)c2ccccc2C1=O | 4105 | -0.2 | 3.8 | -9.6 | 20.2 | 7.4
CC(C)c1nnc(NC(=O)CCCC(=O)O)s1 | 2840 | 0.2 | i | -1.6 | 2.5 | -4.0
COc1ccc(C(=O)Nn2c(SCC(=O)NC3CCCC3)nc3ccccc3c2=O)cc1 | 21985* | 1.2 | i | 0.8 | 1.8 | 4.9
Cc1ccccc1Nc1nc(N)nc(COC(=O)[C@@H](NC(=O)c2c(F)cccc2F)C(C)C)n1 | 8682 | -11.1 | -1.5 | -7.7 | -8.4 | -11.7
O=C1N=C(N2CCOCC2)S/C1=C1\C(=O)N(Cc2ccccc2)c2ccccc21 | 16736* | -0.7 | -0.2 | -2.8 | 20.2 | -1.7
O=C(Nc1cccc(F)c1)C1CCN(C(=O)c2ccc(Br)cc2)CC1 | 23473* | -0.7 | -5.6 | 0.8 | -3.1 | -1.3
C=CCNC(=O)CCCc1ccccc1 | 23759* | -0.2 | i | -1.4 | 9.8 | -2.2
COc1cccc(NC(=O)CSc2nnc(-c3cc(C)[nH]n3)n2N)c1 | 5307 | 1.5 | i | 1.4 | 7.9 | 8.3
CCC(=O)c1cc2c(C)cc(=O)oc2c(C)c1OC | 22529* | 1.2 | i | -2.3 | 10.0 | 3.1
O=C(N/N=C/c1ccc(Cl)cc1Cl)C(=O)NC1CC1 | 4561 | -0.5 | i | 2.1 | 7.5 | -6.1

Screens (PubChem BioAssay)
